# How the values were obtained:
# Settings in all cases: concentration: 1 μM, replicates: in singlicate; n = 1
# CAMKK1 = tested on: CAMKK1
# CAMKK2 = tested on: CAMKK2
# CASK = tested on: CASK
# CDC2L1 = tested on: T1, CDC2L1
# T1 construct: gene CDK11B
# CDC2L2 = tested on: CDC2L2
# CDC2L5 = tested on: T2, CDC2L5
# T2 construct: gene CDK13
# CDK11 = tested on: T3, CDK11
# T3 construct: gene CDK19
# CDK2 = tested on: CDK2
# CDK3 = tested on: CDK3
# CDK4-cyclinD1 = tested on: CDK4-cyclinD1
# 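Also: KINOMEscan kinase panel screen.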
Structure (SMILES),%Inh (CAMKK1),%Inh (CAMKK2),%Inh (CASK),%Inh (CDC2L1),%Inh (CDC2L2),%Inh (CDC2L5),%Inh (CDK11),%Inh (CDK2),%Inh (CDK3),%Inh (CDK4-cyclinD1)
CC(=O)Nc1ccc(COc2ccc(Nc3ccnc4cc(-c5ccccn5)ccc34)cc2)cc1.Cl [GW440148],4%,26%,1%,12%,11%,0%,17%,1%,0%,0%
NS(=O)(=O)c1cccc(-c2ccc3nccc(-c4cccc(S(N)(=O)=O)c4)c3c2)c1 [GW867253],13%,19%,30%,0%,0%,0%,13%,0%,22%,0%
Cn1cc(-c2ccc3c(c2)CCN3C(=O)Cc2ccccc2Cl)c2c(N)ncnc21 [GSK2608885],25%,28%,0%,0%,14%,0%,0%,0%,0%,0%
COc1cc2c(cc1OC[C@@H](O)CO)ncc1c3ccc(C#N)cc3[nH]c21,60%,22%,0%,0%,0%,0%,20%,0%,19%,0%

# Reference: PMC5540273 (PLoS ONE, 2017)
